Measured values: the supplement of paper PMC7411054
Structures can show the parent of a compound that is named as a salt.

What was measured:
Test in all cases: phenotypically active (imaging signature differs from DMSO and reproducible) at any of 0.3-9 uM (binary (1 = active, 0 = inactive)); higher = active
Details in all cases: treatment time: 24 h
A549-ACTB-RAB5A = system: A549-ACTB-RAB5A
Method in brief: (§1)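 Phenotypic activity depended on meeting both a deviation and a reproducibility criterion. The fifteen gene-edited A549, HepG2 and WPMY1 reporter lines were treated at 0.3, 1, 3 or 9 µM for 24 h, four wells each, then imaged live with features normalised to solvent control wells. Deviation required ≥3 of 4 wells past the 95th percentile of control Euclidean distances, and reproducibility a median replicate Pearson correlation above the 95th percentile of non-replicates.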

A549-CANX-COX4 = system: A549-CANX-COX4
Method in brief: as §1

A549-GM130-SQSTM1 = system: A549-GM130-SQSTM1
Method in brief: as §1

A549-TP53BP1-CLTA = system: A549-TP53BP1-CLTA
Method in brief: as §1

A549-TUBA1B-RELA = system: A549-TUBA1B-RELA
Method in brief: as §1

HepG2-ACTB-RAB5A = system: HepG2-ACTB-RAB5A
Method in brief: as §1

HepG2-CANX-COX4 = system: HepG2-CANX-COX4
Method in brief: as §1

HepG2-GM130-SQSTM1 = system: HepG2-GM130-SQSTM1
Method in brief: as §1

HepG2-TP53BP1-CLTA = system: HepG2-TP53BP1-CLTA
Method in brief: as §1

HepG2-TUBA1B-RELA = system: HepG2-TUBA1B-RELA
Method in brief: as §1

WPMY1-ACTB-RAB5A = system: WPMY1-ACTB-RAB5A
Method in brief: as §1

WPMY1-CANX-COX4 = system: WPMY1-CANX-COX4
Method in brief: as §1

WPMY1-GM130-SQSTM1 = system: WPMY1-GM130-SQSTM1
Method in brief: as §1

WPMY1-TP53BP1-CLTA = system: WPMY1-TP53BP1-CLTA
Method in brief: as §1

WPMY1-TUBA1B-RELA = system: WPMY1-TUBA1B-RELA
Method in brief: as §1

Measured: phenotypically active

OCC[N+]12CN3CN(CN(C3)C1)C2
inactive: A549-ACTB-RAB5A 0 | A549-CANX-COX4 0 | A549-GM130-SQSTM1 0 | A549-TP53BP1-CLTA 0 | A549-TUBA1B-RELA 0 | HepG2-ACTB-RAB5A 0 | HepG2-CANX-COX4 0 | HepG2-GM130-SQSTM1 0 | HepG2-TP53BP1-CLTA 0 | HepG2-TUBA1B-RELA 0 | WPMY1-ACTB-RAB5A 0 | WPMY1-CANX-COX4 0 | WPMY1-GM130-SQSTM1 0 | WPMY1-TP53BP1-CLTA 0 | WPMY1-TUBA1B-RELA 0

CN1C2CCC1CC(O)C2 (stereo not given) [Tropine]
inactive: A549-ACTB-RAB5A 0 | A549-CANX-COX4 0 | A549-GM130-SQSTM1 0 | A549-TP53BP1-CLTA 0 | A549-TUBA1B-RELA 0 | HepG2-ACTB-RAB5A 0 | HepG2-CANX-COX4 0 | HepG2-GM130-SQSTM1 0 | HepG2-TP53BP1-CLTA 0 | HepG2-TUBA1B-RELA 0 | WPMY1-ACTB-RAB5A 0 | WPMY1-CANX-COX4 0 | WPMY1-GM130-SQSTM1 0 | WPMY1-TP53BP1-CLTA 0 | WPMY1-TUBA1B-RELA 0

C#CCN(C)[C@H](C)Cc1ccccc1 [selegiline]
inactive: A549-ACTB-RAB5A 0 | A549-CANX-COX4 0 | A549-GM130-SQSTM1 0 | A549-TP53BP1-CLTA 0 | A549-TUBA1B-RELA 0 | HepG2-ACTB-RAB5A 0 | HepG2-CANX-COX4 0 | HepG2-GM130-SQSTM1 0 | HepG2-TP53BP1-CLTA 0 | HepG2-TUBA1B-RELA 0 | WPMY1-ACTB-RAB5A 0 | WPMY1-CANX-COX4 0 | WPMY1-GM130-SQSTM1 0 | WPMY1-TP53BP1-CLTA 0 | WPMY1-TUBA1B-RELA 0

C/C=C1/C[N+]2(C)CC[C@]34C(=C(C=O)[C@H]1C[C@@H]32)Nc1ccccc14 (stereo not given in full) [Fluorocurarine chloride]
inactive: A549-ACTB-RAB5A 0 | A549-CANX-COX4 0 | A549-GM130-SQSTM1 0 | A549-TP53BP1-CLTA 0 | A549-TUBA1B-RELA 0 | HepG2-ACTB-RAB5A 0 | HepG2-CANX-COX4 0 | HepG2-GM130-SQSTM1 0 | HepG2-TP53BP1-CLTA 0 | HepG2-TUBA1B-RELA 0 | WPMY1-ACTB-RAB5A 0 | WPMY1-CANX-COX4 0 | WPMY1-GM130-SQSTM1 0 | WPMY1-TP53BP1-CLTA 0 | WPMY1-TUBA1B-RELA 0

O=C1C[C@@H]2OCC=C3C[N+]4([O-])CC[C@]56c7ccccc7N1[C@H]5[C@H]2[C@H]3C[C@@H]64 (stereo not given in full) [Genostrychnine base]
inactive: A549-ACTB-RAB5A 0 | A549-CANX-COX4 0 | A549-GM130-SQSTM1 0 | A549-TP53BP1-CLTA 0 | A549-TUBA1B-RELA 0 | HepG2-ACTB-RAB5A 0 | HepG2-CANX-COX4 0 | HepG2-GM130-SQSTM1 0 | HepG2-TP53BP1-CLTA 0 | HepG2-TUBA1B-RELA 0 | WPMY1-ACTB-RAB5A 0 | WPMY1-CANX-COX4 0 | WPMY1-GM130-SQSTM1 0 | WPMY1-TP53BP1-CLTA 0 | WPMY1-TUBA1B-RELA 0

COc1ccc(C(=O)OC2C[C@H]3CC[C@H](C2)N3C)cc1OC (stereo not given in full) [Convolamine hydrochloride]
inactive: A549-ACTB-RAB5A 0 | A549-CANX-COX4 0 | A549-GM130-SQSTM1 0 | A549-TP53BP1-CLTA 0 | A549-TUBA1B-RELA 0 | HepG2-ACTB-RAB5A 0 | HepG2-CANX-COX4 0 | HepG2-GM130-SQSTM1 0 | HepG2-TP53BP1-CLTA 0 | HepG2-TUBA1B-RELA 0 | WPMY1-ACTB-RAB5A 0 | WPMY1-CANX-COX4 0 | WPMY1-GM130-SQSTM1 0 | WPMY1-TP53BP1-CLTA 0 | WPMY1-TUBA1B-RELA 0

COc1ccc2c(c1OC)C(=O)O[C@@H]2[C@H]1c2cc3c(cc2CCN1C)OCO3 [Hydrastine]
inactive: A549-ACTB-RAB5A 0 | A549-CANX-COX4 0 | A549-GM130-SQSTM1 0 | A549-TP53BP1-CLTA 0 | A549-TUBA1B-RELA 0 | HepG2-ACTB-RAB5A 0 | HepG2-CANX-COX4 0 | HepG2-GM130-SQSTM1 0 | HepG2-TP53BP1-CLTA 0 | HepG2-TUBA1B-RELA 0 | WPMY1-ACTB-RAB5A 0 | WPMY1-CANX-COX4 0 | WPMY1-GM130-SQSTM1 0 | WPMY1-TP53BP1-CLTA 0 | WPMY1-TUBA1B-RELA 0

CNCC(O)c1ccc(O)c(OC)c1 (stereo not drawn) [Metanephrine hydrochloride DL]
inactive: A549-ACTB-RAB5A 0 | A549-CANX-COX4 0 | A549-GM130-SQSTM1 0 | A549-TP53BP1-CLTA 0 | A549-TUBA1B-RELA 0 | HepG2-ACTB-RAB5A 0 | HepG2-CANX-COX4 0 | HepG2-GM130-SQSTM1 0 | HepG2-TP53BP1-CLTA 0 | HepG2-TUBA1B-RELA 0 | WPMY1-ACTB-RAB5A 0 | WPMY1-CANX-COX4 0 | WPMY1-GM130-SQSTM1 0 | WPMY1-TP53BP1-CLTA 0 | WPMY1-TUBA1B-RELA 0

CC(C)[N+](C)(CCC(C(N)=O)(c1ccccc1)c1ccccc1)C(C)C [isopropamide-iodide]
inactive: A549-ACTB-RAB5A 0 | A549-CANX-COX4 0 | A549-GM130-SQSTM1 0 | A549-TP53BP1-CLTA 0 | A549-TUBA1B-RELA 0 | HepG2-ACTB-RAB5A 0 | HepG2-CANX-COX4 0 | HepG2-GM130-SQSTM1 0 | HepG2-TP53BP1-CLTA 0 | HepG2-TUBA1B-RELA 0 | WPMY1-ACTB-RAB5A 0 | WPMY1-CANX-COX4 0 | WPMY1-GM130-SQSTM1 0 | WPMY1-TP53BP1-CLTA 0 | WPMY1-TUBA1B-RELA 0

CCN(CC)C(C)C(=O)c1ccccc1 (stereo not given) [amfepramone]
inactive: A549-ACTB-RAB5A 0 | A549-CANX-COX4 0 | A549-GM130-SQSTM1 0 | A549-TP53BP1-CLTA 0 | A549-TUBA1B-RELA 0 | HepG2-ACTB-RAB5A 0 | HepG2-CANX-COX4 0 | HepG2-GM130-SQSTM1 0 | HepG2-TP53BP1-CLTA 0 | HepG2-TUBA1B-RELA 0 | WPMY1-ACTB-RAB5A 0 | WPMY1-CANX-COX4 0 | WPMY1-GM130-SQSTM1 0 | WPMY1-TP53BP1-CLTA 0 | WPMY1-TUBA1B-RELA 0

CNC(=O)Oc1ccc2c(c1)[C@]1(C)CCN(C)O[C@@H]1N2C [Geneserine]
inactive: A549-ACTB-RAB5A 0 | A549-CANX-COX4 0 | A549-GM130-SQSTM1 0 | A549-TP53BP1-CLTA 0 | A549-TUBA1B-RELA 0 | HepG2-ACTB-RAB5A 0 | HepG2-CANX-COX4 0 | HepG2-GM130-SQSTM1 0 | HepG2-TP53BP1-CLTA 0 | HepG2-TUBA1B-RELA 0 | WPMY1-ACTB-RAB5A 0 | WPMY1-CANX-COX4 0 | WPMY1-GM130-SQSTM1 0 | WPMY1-TP53BP1-CLTA 0 | WPMY1-TUBA1B-RELA 0
